For assay [1], the system named is CLK1.
Assay [2] has as its system CSK.
In assay [3] the test system is CSNK1A1L.
Assay [4] concerns CSNK1D.
Assay [5] concerns CSNK1G1.

Among the data in article PMC5540273 (PLoS ONE, 2017) are Kd values, retold here.
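Further: kd values determined as follow-up on hits from a single-replicate KINOMEscan panel screen.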

Turning to `CC(C)(C)c1ccc(C(=O)Nc2cn3cc(-c4cccnc4)ccc3n2)cc1`, the Kd in assay [1] is 280 nM.

Turning to `CS(=O)(=O)c1ccc(-c2nc3n(c2-c2ccncc2)CCC3)cc1` [SKF-105942], the Kd in assay [2] was over 10000 nM.

Compound `CCn1c(-c2cccnc2O)nc2cnccc21` [SB-736715] displayed a Kd in assay [3] of over 10000 nM.

`CN(C)CCN(C)C(=O)c1cc(-c2ccncc2)c(-c2ccc(Cl)c(O)c2)o1.Cl.Cl` [SB-710397] came in with a Kd in assay [4] of 220 nM.

Turning to `CSc1nn2c(=O)cc(N3CCOCC3)nc2n1Cc1cccc(C(F)(F)F)c1C` [GSK2363608], the Kd in assay [5] was over 10000 nM.

In general, Kd refers to the free concentration of one partner at which half of the binding sites on the other are occupied at equilibrium, for simple one-to-one binding. A higher Kd goes with a looser complex.
